Compounds without any hit were thinned out: in the full panel of roughly 83,000, 20% have a hit.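 96-well plates, one dose, 48 hours. Percent growth reported; active if below 10.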 A number with no mark means an inactive call. Active and inactive are the calls of the source.
Key:
Test in all cases: NCI-60 one-dose screen, 48 h (100 = growth as untreated, 0 = no growth, -100 = all killed)
Conditions in all cases: 10 µM unless noted
[1] = test system: NCI-H23 lung
[2] = test system: NCI-H226 lung
[3] = test system: NCI-H322M lung
[4] = test system: HOP-62 NSCLC
[5] = test system: NCI-H460 lung
[6] = test system: HOP-92 NSCLC
[7] = test system: NCI-H522 lung
[8] = test system: A549/ATCC NSCLC
[9] = test system: 786-0 renal
[10] = test system: COLO 205 colon
[11] = test system: DU-145 prostate
[12] = test system: K-562 leukemia
[13] = test system: MALME-3M melanoma
[14] = test system: MDA-MB-231 breast
[15] = test system: RXF 393 renal
[16] = test system: SF-268 CNS
[17] = test system: SF-295 CNS
[18] = test system: SF-539 CNS
[19] = test system: UACC-257 melanoma
[20] = test system: M14 melanoma

| Compound | growth [1] | growth [2] | growth [3] | growth [4] | growth [5] | growth [6] | growth [7] | growth [8] | growth [9] | growth [10] | growth [11] | growth [12] | growth [13] | growth [14] | growth [15] | growth [16] | growth [17] | growth [18] | growth [19] | growth [20] |
| --- | --- | --- | --- | --- | --- | --- | --- | --- | --- | --- | --- | --- | --- | --- | --- | --- | --- | --- | --- | --- |
| COc1cc([C@@H]2c3cc4c(cc3[C@H](OC(C)=O)[C@H]3COC(=O)[C@H]23)OCO4)cc(OC)c1OC | 25% | 76.4% | 42.7% | 37.8% | 9.09% (active) | 32.8% | -4.13% (active) | 19.5% | 20.5% | -27.9% (active) | 1.84% (active) | 9.74% (active) | 68.9% | 23.7% | 54.9% | 37% | 10.6% | -11% (active) | 75.9% | 6.87% (active) |
| C[C@]12CC[C@H]3[C@@H](C[C@@H]4SC(Nc5ccccc5)=N[C@@]45CC(O)CC[C@]35C)[C@@H]1CCC2O (stereo not given in full) | 67.3% | 63.9% | 78.4% | 34.2% | 6.06% (active) | 104% | 25.8% | 57.1% | -49.7% (active) | 57.1% | 14.2% | 4.96% (active) | 71.2% | 35.8% | -32.3% (active) | 9.68% (active) | 7.36% (active) | -34.3% (active) | 69.3% | 53.4% |
| CN(C)C1C(=O)C(C(N)=O)=C(O)C2(O)C(=O)C3=C(O)c4c(O)cccc4C(C)(O)C3CC12.[Cl][Sb]([Cl])[Cl] (stereo not given) | 46.1% | 86.6% | 46.3% | 45.8% | 4.47% (active) | -5.57% (active) | 4.59% (active) | 26.1% | 26.6% | 96.5% | 60% | 22.9% | -21.2% (active) | 79.1% | 59.2% | 29.7% | -3.24% (active) | 20.9% | 30.1% | 37% |
| Oc1c(CCl)cc(Cl)cc1CCl | 100% | 98.8% | 123% | 95.1% | 108% | 92.8% | 105% | 116% | 114% | 109% | 122% | 99.3% | 110% | 104% | 119% | 104% | 106% | 104% | 131% | 108% |
| Brc1ccc2c(c1)c(-c1nc(-c3c[nH]c4ncccc34)cs1)cn2CCN1CCCCC1 | 89% | 80% | 65.6% | 88.7% | 67.4% | 37.1% | 68.8% | 67.5% | 53% | 37.7% | 82.6% | -15.7% (active) | 100% | 62.1% | 60.4% | 75.9% | 91.5% | 87.3% | 96.7% | 15.8% |
| Cn1cc(-c2csc(-c3cn(CCCCN4CCCCC4)c4ccccc34)n2)c2cccnc21 | 42.7% | 68.2% | 88.2% | 51.6% | -44.9% (active) | 46.3% | 48% | -47.1% (active) | -85.1% (active) | -73.7% (active) | 21% | -57.8% (active) | -66.9% (active) | -63.5% (active) | -84.5% (active) | 1.24% (active) | -18% (active) | -73.2% (active) | -67.3% (active) | -80.3% (active) |
| Clc1ccc(CSC(Cn2ccnc2)c2ccc(Cl)cc2Cl)cc1 (stereo not given) | 27.1% | 52.2% | 63.3% | 52.6% | 23.2% | -4.58% (active) | 34.6% | 27.5% | 34.2% | -55.2% (active) | 68.3% | 10.2% | 21% | 64.7% | 15.3% | 50.2% | 10.7% | 44.4% | 23.1% | 29.7% |
| CC(C)=CCc1c(O)c(C(=O)CC(C)C)c(O)c2c(-c3ccccc3)cc(=O)oc12 | 26.8% | 47.4% | 63.2% | 84.2% | 27.9% | -13.2% (active) | 31.5% | 54.6% | 66.2% | 83.1% | 61.9% | 28% | 56.9% | 5.93% (active) | 74.1% | 52.1% | 43.4% | 68.9% | 58.1% | 61% |
| C1CCC2(CC1)OOCNCOO2 | 98.2% | 107% | 97.4% | 103% | 108% | 122% | 89.7% | 102% | 105% | 115% | 111% | -35.4% (active) | 110% | 120% | 116% | 97.3% | 97.4% | 101% | 98.5% | 100% |
| O=[N+]([O-])c1cc([N+](=O)[O-])c(Nn2c3ccccc3c3ccccc32)c([N+](=O)[O-])c1 | -3.12% (active) | -1.91% (active) | 2.33% (active) | -11.8% (active) | 3.43% (active) | -28.1% (active) | -25.4% (active) | 4.97% (active) | 0.775% (active) | -65.2% (active) | 22.7% | 6.42% (active) | -16.2% (active) | -6.81% (active) | -4.31% (active) | 16.2% | -47.6% (active) | 8.26% (active) | -22.6% (active) | 1.91% (active) |
| CC(=O)O[C@H](C[C@H](C(C)C)N(C)C(=O)[C@@H](NC(=O)[C@H]1CCCCN1C)C(C)C)c1nc(C(=O)N[C@@H](Cc2ccccc2)C[C@H](C)C(=O)O)c(C)s1 | 35.9% | 52.6% | 52.8% | 32.1% | 7.72% (active) | 25.6% | -4.18% (active) | 11.9% | 26.1% | -62.6% (active) | 21.8% | 14% | 58.5% | 23.5% | 53.9% | 29.7% | 15.9% | 4.22% (active) | 46.3% | 6.5% (active) |
| COc1cc(C=Nc2cc(Cl)cc(Cl)c2)ccc1N(CCCl)CCCl | 80.1% | 76.4% | 92.8% | 95.7% | 13.7% | 77.3% | -84.3% (active) | 91.9% | 107% | 76.9% | 98.2% | 84.6% | 74.9% | 65.5% | 82% | 93% | 80.8% | 89.3% | 100% | 92.2% |
| C=COC(=O)CCN1CC1 | 100% | 98.9% | 102% | 95% | 105% | 111% | 107% | 102% | 110% | 114% | 113% | 111% | 112% | 103% | 111% | 106% | 101% | 103% | 105% | 102% |
| O=C1C2CCC1C(N1CCCC1)CC2 (stereo not given) | 105% | 95.9% | 92.5% | 101% | 103% | 85.5% | 94.9% | 97.8% | 98.4% | 107% | 107% | 98.8% | 94.7% | 110% | 104% | 102% | 95.5% | 95% | 93% | 101% |
| COc1ccc(C(O)(C(=O)O)c2ccc(OC)cc2)cc1 | 89.8% | 116% | 102% | 91% | 97.2% | 95.1% | 62% | 71.6% | 94.8% | 102% | 104% | 87.8% | 105% | 85.7% | 109% | 95.3% | 87.1% | 86.8% | 90.6% | 86.2% |
| CCOC(=O)[C@@H](C)C[C@H](Cc1ccccc1)NC(=O)c1csc([C@@H](C[C@H](C(C)C)N(C)C(=O)CNC(=O)[C@H]2CCCCN2C)OC(C)=O)n1 | 31.7% | 69.9% | 44.7% | 23.5% | 5.98% (active) | 47.5% | -12.8% (active) | 16.4% | 19.8% | -11.6% (active) | 9.26% (active) | 6.73% (active) | 76.1% | 14.5% | -13.8% (active) | 46.6% | 5.3% (active) | -8.42% (active) | 58.7% | -20.9% (active) |
